Assay outcomes: PubChem, National Center for Advancing Translational Sciences (NCATS)
HPGD inh = inhibitors of human 15-hydroxyprostaglandin dehydrogenase (HPGD). P15428. AID 894. 150,000 tested, 4.3% active. Potency, µM, for the others: at the top dose activity change, negative = inhibition, hits mostly inhibitors. purified HPGD, NADH fluorescence kinetic, PGE2 substrate; also: potency is read from the fitted curve at half-maximal effect
Target sequence (P15428 whole entry, looked up): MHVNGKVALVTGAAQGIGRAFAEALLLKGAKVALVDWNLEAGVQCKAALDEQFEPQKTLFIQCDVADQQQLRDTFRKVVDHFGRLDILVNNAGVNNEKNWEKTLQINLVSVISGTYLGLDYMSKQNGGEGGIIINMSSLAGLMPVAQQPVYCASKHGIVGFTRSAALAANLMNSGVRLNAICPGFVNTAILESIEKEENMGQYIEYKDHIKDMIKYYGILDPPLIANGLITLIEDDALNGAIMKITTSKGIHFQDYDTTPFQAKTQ
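NADH formation kinetics: reaction with 30 uM PGE2 and 1 mM NAD+ (final), 20 nM enzyme, Tris-HCl pH 8 with Tween 20, after 15 min compound preincubation at room temperature. Fluorescence change, last versus first of five reads.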
ALDH1A1 block = blocks purified human ALDH1A1 activity | P00352 | Purified ALDH1A1, NADH fluorescence, propionaldehyde substrate | Potency, µM (series often up to 75.3 µM), for inactives: at the top dose activity, negative = inhibition, most hits filed as inhibitors | 220,000 tested, 7.3% active | AID 1030;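 also: potency is read from the fitted curve at half-maximal effect; plate controls were no enzyme wells and a reference inhibitor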
Target sequence (P00352 whole entry, looked up): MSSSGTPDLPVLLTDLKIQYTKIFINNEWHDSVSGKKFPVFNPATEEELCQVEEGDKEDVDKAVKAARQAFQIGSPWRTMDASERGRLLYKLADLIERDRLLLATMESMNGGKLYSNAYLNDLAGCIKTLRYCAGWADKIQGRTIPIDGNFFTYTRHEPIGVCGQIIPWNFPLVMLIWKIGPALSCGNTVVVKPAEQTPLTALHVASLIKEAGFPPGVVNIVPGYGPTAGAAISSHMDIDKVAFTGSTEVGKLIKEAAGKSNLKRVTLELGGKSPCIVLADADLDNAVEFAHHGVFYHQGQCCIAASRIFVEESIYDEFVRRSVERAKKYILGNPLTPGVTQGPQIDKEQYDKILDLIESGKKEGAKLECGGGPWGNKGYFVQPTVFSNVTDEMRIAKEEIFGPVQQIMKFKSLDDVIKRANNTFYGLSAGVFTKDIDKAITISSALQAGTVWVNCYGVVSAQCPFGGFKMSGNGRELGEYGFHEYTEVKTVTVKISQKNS
PNC inhibitor = inhibitors of perinucleolar compartment assembly; PC3M PTB-GFP, PNC prevalence imaging, 16 h; active compounds read low; activity change (PNC), negative = inhibition, % at 10 µM; 140,000 tested, 3.1% active;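 active = readout at or below -70, meaning at least 70% loss of cells showing the perinucleolar compartment, a nuclear body marking cancer cells; inconclusive = readout between -30 and a set limit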;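 also: plate controls were DMSO wells for no effect and camptothecin positive control wells for full effect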
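Read-out is percentage of cells bearing a perinucleolar compartment, from automated 20x imaging of fixed, Hoechst-stained PC3M PTB-GFP cells. Cells were seeded 4 h, then exposed 16 h to compound (23 nl of library stock) in duplicate plates.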
12-hLO inh = inhibitors of human 12-lipoxygenase (ALOX12); P18054; purified 12-hLO, xylenol orange hydroperoxide absorbance; Potency, µM (top dose mostly 57.1 µM), inactives show at the highest dose activity change, negative = inhibition, hits mostly inhibitors; 150,000 tested, 0.12% active; active = well fitted inhibition curve with a large enough effect; inconclusive = small, poorly fitted or top-dose-only effect; also: potency is read from the fitted curve at half-maximal effect; nearly all actives have a fitted effect of over 55% in size
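Hydroperoxide output read as Fe(III)-xylenol orange absorbance, 573-to-405 nm ratio, after 30 min reaction with 40 uM arachidonic acid. Enzyme: 150 nM purified human 12hLO, 15 min compound preincubation; 25 mM Hepes pH 7.0, room temperature.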
LMNA splice mod = modulators of lamin A splicing | HeLa LMNA splicing GFP/RFP minigene ratio, 48 h | Potency, µM (highest dose often 46.1 µM), for the others: at the top dose ratio change, negative = inhibition, usual class: inhibitors | 200,000 tested, 0.01% active | AID 1487; active = well fitted inhibition curve with a large enough effect in the signal ratio, with a control signal flat, not every such curve was filed as active; inconclusive = small, poorly fitted or top-dose-only effect, or effect the other way, or a change in a side signal; the % refers to the signal ratio; also: potency is read from the fitted curve at half-maximal effect
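S3 HeLa cells stably expressing lamin A-EGFP splicing minigene plus DsRed2, 600 cells/well, 48 h compound exposure at 37C. Laser-scanning cytometry; analysed as GFP (500-530 nm)/RFP (575-640 nm) total intensity ratio; 0.5% DMSO vehicle.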
* = called active by the depositor; [ ] = another dose, or the depositor's remark. Hits are enriched below; roughly 10% of the tested compounds scored in any of these assays. Unless noted, calls follow the shape of the dose curve; as a rule, active = well fitted inhibition curve with a large enough effect (not every such curve was filed as active); inconclusive = small, poorly fitted or top-dose-only effect, or another doubt; inactive = no such curve, though single readings can be large or run the other way. Unless noted, % is scaled to controls: 0 for no effect and ±100 for the full control effect.

How did c1ccc(CSc2ncccn2)cc1 do in these assays?
HPGD inh: -21.2%; ALDH1A1 block: -7.1%; PNC inhibitor: -11.2; 12-hLO inh: -5.3%; LMNA splice mod: -1.6%

How did COc1ccc(N2CCN(C(=O)CCS(=O)(=O)c3cccc4nsnc34)CC2)cc1 do in these assays?
HPGD inh: -12.2%; ALDH1A1 block: inconclusive; PNC inhibitor: -84.6*; 12-hLO inh: -1.6%; LMNA splice mod: -16.4%

How did Cc1ccc(C2C(C#N)=C(N)SC(N)=C2C#N)cc1 do in these assays?
HPGD inh: -16.4%; ALDH1A1 block: 22.4µM*; PNC inhibitor: -26.2; 12-hLO inh: inconclusive; LMNA splice mod: 7.7%

How did O=C(O)c1ccc(-n2nc(C(F)(F)F)c3c2-c2ccoc2CC3)cc1 do in these assays?
HPGD inh: 22.4µM*; ALDH1A1 block: -14.2%; PNC inhibitor: -5.3; 12-hLO inh: -9.9%; LMNA splice mod: -10.0%

What do the screens show for `CC(=NCc1cccc(Cl)c1)c1nc(-c2ccco2)oc1O`?
HPGD inh: -15.4%; ALDH1A1 block: 17.8µM*; PNC inhibitor: 31.9; 12-hLO inh: -1.6%; LMNA splice mod: inconclusive

Results for CC(=O)C1=C(C)NC(SCC(=O)c2ccc(F)cc2)=C(C#N)C1CC(C)C (centres undefined) ?
HPGD inh: 22.4µM*; ALDH1A1 block: 10.7%; PNC inhibitor: inconclusive; 12-hLO inh: -16.3%; LMNA splice mod: 4.3%

Results for COC(=O)CSC1=C(C#N)C(=O)NC(c2ccccc2)S1 (centres undefined) ?
HPGD inh: -22.5%; ALDH1A1 block: 23.8µM*; PNC inhibitor: 23.1; 12-hLO inh: inconclusive; LMNA splice mod: 14.2%

What do the screens show for `CS(=O)(=O)N(CC(=O)NCc1ccco1)c1ccc(OCc2ccccc2)cc1`?
ALDH1A1 block: 18.9µM*

Results for O=C(CCc1ccc(S(=O)(=O)NC2CCCCC2)cc1)NCc1ccccn1 ?
ALDH1A1 block: -4.7%

Results for O=C(/C=C/c1ccco1)NC(=S)Nc1ccc(Cl)cn1 ?
HPGD inh: -25.8%; ALDH1A1 block: 10µM*; PNC inhibitor: -12.6; 12-hLO inh: inconclusive; LMNA splice mod: 7.6%

Results for COc1cc(O)c(C(=O)/C=C/c2ccccc2)c(O)c1 ?
ALDH1A1 block: 7.5%[13.5 µM]

Results for CCNC(=S)N/N=C(\C)c1ccc(N2CCOCC2)cc1 ?
HPGD inh: -29.6%; ALDH1A1 block: inconclusive; PNC inhibitor: -18.9; 12-hLO inh: -5.7%; LMNA splice mod: -2.1%

Results for CNc1cc(N2CCCCCC2)ccc1[N+](=O)[O-] ?
HPGD inh: inconclusive; ALDH1A1 block: 10µM*; PNC inhibitor: 35.0; 12-hLO inh: -4.4%; LMNA splice mod: -0.3%

Results for CCOc1ccc(C(OC(=O)c2ccco2)C(=O)NCc2ccc(C)cc2)cc1 (centres undefined) ?
HPGD inh: -22.9%; ALDH1A1 block: 7.3%; PNC inhibitor: 25.7; 12-hLO inh: 0.8%; LMNA splice mod: 1.7%

What do the screens show for `CCOC(=O)N1CCN(C(=O)c2ccc3c(=O)n(CCC4=CCCCC4)c(=O)[nH]c3c2)CC1`?
HPGD inh: -6.1%; ALDH1A1 block: 6.31µM*; PNC inhibitor: -16.2; 12-hLO inh: -3.6%; LMNA splice mod: inconclusive

What do the screens show for `CCOC(=O)c1c(NC(=O)c2cccs2)sc2c1CCN(C(=O)OCC)C2`?
HPGD inh: inconclusive; ALDH1A1 block: inconclusive; PNC inhibitor: -19.9; 12-hLO inh: inconclusive; LMNA splice mod: inconclusive

How did CCN(CC)CCCNC(CC(=O)Nc1cccc([N+](=O)[O-])c1)C(=O)O (centres undefined) do in these assays?
HPGD inh: -10.1%; ALDH1A1 block: -3.0%; PNC inhibitor: 47.0; 12-hLO inh: 0.7%; LMNA splice mod: 4.1%

What do the screens show for `CSc1cc2c(cc1C(F)(F)F)N(C(=O)Nc1cccnc1)CC2`?
HPGD inh: -3.7%; ALDH1A1 block: 0.4%; 12-hLO inh: -1.8%

What do the screens show for `CCOc1ccccc1-n1nnnc1SCC(=O)Nc1cc(C)on1`?
HPGD inh: 2.8%; ALDH1A1 block: 8.91µM*; PNC inhibitor: -22.1; 12-hLO inh: -1.9%; LMNA splice mod: 8.7%

What do the screens show for `CN(C)c1ccc2nc3c(C(=O)O)cc(=O)c(O)c-3oc2c1`?
HPGD inh: -26.4%; ALDH1A1 block: 3.2%[13.5 µM]; 12-hLO inh: -21.3%[11.4 µM]

How did COc1ccc(CCN(C)C(=O)CSc2nnnn2C)cc1OC do in these assays?
ALDH1A1 block: 4.9%

What do the screens show for `Nc1nc2c([nH]c(=S)n2C2OC(CO)C(O)C2O)c(=O)[nH]1` (centres undefined)?
HPGD inh: -21.0%; ALDH1A1 block: -9.2%; 12-hLO inh: 0.5%; LMNA splice mod: -7.1%

Results for Nc1ccc(N2CCCCCC2)cc1 ?
HPGD inh: -11.1%; ALDH1A1 block: 7.94µM*; PNC inhibitor: inconclusive; 12-hLO inh: -25.7%; LMNA splice mod: 2.0%

What do the screens show for `CCCC(c1nnnn1Cc1ccc(F)cc1)N1CCN(CC)CC1` (centres undefined)?
ALDH1A1 block: 22.4µM*; LMNA splice mod: -4.7%[46 µM]

How did C[C@@H](N1CCOCC1)[C@@](O)(c1ccccc1)c1ccccn1 do in these assays?
HPGD inh: -2.3%; ALDH1A1 block: 1.2%[13.5 µM]; 12-hLO inh: -3.7%[11.4 µM]

Results for NCCCCCCCCCCN ?
HPGD inh: -10.2%; ALDH1A1 block: 5.0%; 12-hLO inh: -1.8%; LMNA splice mod: inconclusive

How did O=C(c1ccco1)N1CCN(C(c2ccccc2Cl)c2nnnn2Cc2ccco2)CC1 (centres undefined) do in these assays?
HPGD inh: -5.9%; ALDH1A1 block: 11.2µM*; PNC inhibitor: 13.8; 12-hLO inh: -11.8%; LMNA splice mod: 0.3%

What do the screens show for `N#CC1=C2SCCN2C(=O)C(C#N)C12CCCCC2` (centres undefined)?
ALDH1A1 block: 0.562µM*; PNC inhibitor: inconclusive; 12-hLO inh: -1.1%; LMNA splice mod: 4.3%

How did CCNc1ncc2nc(-c3ccccc3)c(=O)n(C)c2n1 do in these assays?
ALDH1A1 block: inconclusive; LMNA splice mod: 3.3%

What do the screens show for `CCOC(=O)c1c(NC(=O)CC2SC(N)=NC2=O)sc2c1CCC(C)C2` (centres undefined)?
HPGD inh: -24.4%; ALDH1A1 block: 15.8µM*; PNC inhibitor: 44.8; 12-hLO inh: -2.9%; LMNA splice mod: -17.8%

What do the screens show for `C[C@@]12CCC(=O)C=C1CC[C@H]1C2[C@@H](O)C[C@]2(C)[C@@H]1CC[C@@]2(O)C(=O)CO` (some centres undefined)?
HPGD inh: -1.7%; ALDH1A1 block: 6.5%[13.5 µM]

What do the screens show for `CN(C)C(=S)Nc1nc2ccccc2s1`?
ALDH1A1 block: 7.94µM*; LMNA splice mod: inconclusive

How did COc1ccc(S(=O)(=O)Nc2cc3c4c(oc3c3ccccc23)CCCC4=O)cc1 do in these assays?
HPGD inh: 0.8%; ALDH1A1 block: 7.94µM*; PNC inhibitor: 9.2; 12-hLO inh: -10.3%; LMNA splice mod: inconclusive

How did O=C(COc1cccc(Br)c1)NN=C1c2ccccc2-c2ccccc21 do in these assays?
HPGD inh: -7.0%; ALDH1A1 block: -0.4%; PNC inhibitor: -119.3*; 12-hLO inh: -0.8%; LMNA splice mod: -1.3%

How did COc1cc(CNC2CCCCC2OC)cc(OC)c1 (centres undefined) do in these assays?
ALDH1A1 block: -4.2%; LMNA splice mod: inconclusive
